Assay results reported in PubChem BioAssay.
The source made the active and inactive calls.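 Rule for the calls: active = mean duplicate potentiation above the buffer control mean plus 5 SD of buffer wells; inactive = the rest.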

target: Potassium voltage-gated channel subfamily KQT member 2 (Rattus norvegicus) (UniProt O88943); test: rat KCNQ2 channel potentiation, selectivity assay for KCNQ1 potentiator project, KCNQ2-CHO-K1 cells (AID 493009); details: FluxOR thallium flux fluorescence, at 10 µM; stronger effect = higher value, scaled: buffer 0, activator control 100;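 note: assay conditions were tuned for KCNQ1 rather than KCNQ2 modulators; signal is max minus min fluorescence divided by baseline after thallium stimulus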
Sequence (O88943 whole entry, looked up): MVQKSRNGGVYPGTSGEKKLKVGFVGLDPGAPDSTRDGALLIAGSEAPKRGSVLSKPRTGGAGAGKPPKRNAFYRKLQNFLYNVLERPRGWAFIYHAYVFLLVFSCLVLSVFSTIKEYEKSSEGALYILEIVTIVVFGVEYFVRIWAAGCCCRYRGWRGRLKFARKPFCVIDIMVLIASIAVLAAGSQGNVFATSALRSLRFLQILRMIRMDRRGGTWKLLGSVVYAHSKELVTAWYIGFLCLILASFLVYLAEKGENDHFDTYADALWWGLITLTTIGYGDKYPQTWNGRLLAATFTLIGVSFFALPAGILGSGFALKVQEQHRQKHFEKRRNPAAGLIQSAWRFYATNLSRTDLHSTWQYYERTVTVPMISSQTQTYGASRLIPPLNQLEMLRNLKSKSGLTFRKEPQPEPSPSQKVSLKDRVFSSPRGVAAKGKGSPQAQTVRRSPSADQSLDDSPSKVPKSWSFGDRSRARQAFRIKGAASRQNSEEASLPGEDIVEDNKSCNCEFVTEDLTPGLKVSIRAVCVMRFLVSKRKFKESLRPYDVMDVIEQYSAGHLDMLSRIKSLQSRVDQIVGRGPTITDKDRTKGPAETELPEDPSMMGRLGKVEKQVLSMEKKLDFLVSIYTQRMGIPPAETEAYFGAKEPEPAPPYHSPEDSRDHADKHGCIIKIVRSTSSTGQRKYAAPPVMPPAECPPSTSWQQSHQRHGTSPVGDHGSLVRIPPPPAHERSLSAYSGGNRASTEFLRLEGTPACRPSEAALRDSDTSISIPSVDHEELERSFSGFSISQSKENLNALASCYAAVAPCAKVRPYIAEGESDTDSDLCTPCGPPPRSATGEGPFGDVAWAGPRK

Structure (SMILES)	outcome	potentiation
CN1C=CC=C/C1=C1\SC(=S)N(Cc2ccccc2)C1=O	inactive	
CCOc1ccc(NC(=O)CN(C)C(=O)C2CCN(c3ncnc4sc(C)c(C)c34)CC2)cc1OCC	inactive	
CC1=NN(C(=O)c2csc(C)c2C)C(O)(C(F)(F)F)C1 (stereo not given)	inactive	
COc1ccc(C(=O)O/N=C(\N)Cc2ccc(Cl)cc2Cl)cc1OC	inactive	
O=C(NCC1CCCO1)c1ccccc1OCc1ccc(F)cc1 (stereo not given)	inactive	
Cc1ccc(S(=O)(=O)N(C)c2nc3ccccc3[nH]c2=S)cc1		197% (active)
CC1=CC(=O)C=C(C)C1=NOS(=O)(=O)c1ccccc1	inactive	
CCOc1ccccc1NC(=O)C(=O)CC(=O)c1cccc(OC)c1		280% (active)
O=C(CN(Cc1ccccc1Cl)C(=O)c1csnn1)NC1CCCC1	inactive	
Oc1c(N=NC(=S)Nc2ccccc2F)c2ccccc2n1Cc1ccccc1		183% (active)
Fc1ccc(NC(=S)N/N=C/c2ccc(F)c(F)c2)c(F)c1	inactive	
CCC1(c2ccc(Cl)cc2)NC(=S)N(c2ccc(C)c(C)c2)N1 (stereo not given)		550% (active)
O=C(Nc1nnc(-c2ccco2)o1)c1cccc(Cl)c1	inactive	
O=C(NC(=S)Nc1ccccc1F)c1ccc(Br)o1		261% (active)
COc1cccc(OCC(=O)NNC(=O)C(=O)Nc2ccc(OC)cc2OC)c1		222% (active)
COCCCn1c(=S)[nH]c2c(sc3ccccc32)c1=O		160% (active)
CN(C)c1ccc(C(=O)Nc2nnc(C3=COCCO3)o2)cc1	inactive	
CCSc1nnc(NC(=O)[C@H](C)NC(=O)c2ccccc2Cl)s1	inactive	
O=C(N/N=C/c1cccnc1)c1ccco1	inactive	
O=C(c1ccccc1)N1CCC(CC2CC(c3ccc(Cl)cc3)=NO2)(C(=O)NCC2CCCCC2)CC1 (stereo not given)	inactive	

Structure (SMILES)	outcome	potentiation
O=c1c2ccccc2[nH]c(=S)n1CCC1=CCCCC1		196% (active)
Cc1ccc(-c2nc(N)s[n+]2-c2ccccc2)cc1		155% (active)
CCn1c(O)c(N=NC2=NC(=O)CS2)c2ccccc21		145% (active)
Cc1ccccc1-n1c(C)cc(/C=N/NC(=O)c2ccncc2)c1C		165% (active)
COc1cc(CNCCN2CCOCC2)ccc1OCc1ccc(Cl)cc1Cl	inactive	
CN(C(=S)NC(=O)c1ccccc1)C1CCCCC1		186% (active)
CCc1ccc2[nH]c(O)c(N=Nc3nc(-c4ccccc4)cs3)c2c1		282% (active)
O=C(NC(=S)N1CCN(C/C=C/c2ccccc2)CC1)c1c(F)cccc1F	inactive	
O=C(COC(=O)C12CC3CC(CC(C3)C1)C2)NCCCc1ccccc1	inactive	
Cc1ccc(SCC2(O)CCN(S(=O)(=O)c3ccc(Cl)cc3)CC2)cc1	inactive	
O=C(NC(=S)N1CCCc2ccccc21)c1ccc([N+](=O)[O-])cc1		247% (active)
Cc1ccc(-c2nc3ccccc3o2)cc1NC(=S)NC(=O)c1cc2ccccc2o1	inactive	
O=C(CSc1nnc(SCc2cccc3ccccc23)s1)c1ccc2c(c1)OCO2	inactive	
COCCn1c(=S)[nH]c2sc3c(c2c1=O)CCCC3		312% (active)
O=C(CC1C(=O)NCCN1Cc1cccc(F)c1)NCCCN1CCCC1=O (stereo not given)	inactive	
O=C(NC(=S)Nc1cccc(Cl)c1N1CCCCC1)c1ccco1		178% (active)
CCCc1cc(=O)n2[nH]cc(-c3ccc(Cl)cc3)c2n1		164% (active)
Oc1oc(-c2cccc3ccccc23)nc1/C=N/c1nccs1		164% (active)
O=c1c2ccccc2nc(-c2cccc(Cl)c2)n1O		327% (active)
CCCCN1CNC(=S)N(c2ccccc2OCC)C1	inactive	
